# Experimental data as given in paper PMC6664820, “Novel natural and synthetic inhibitors of solute carriers SGLT1 and SGLT2” (Pharmacology Research & Perspectives, 2019).
# In all, about 1,900 compounds went through this assay and about 40 (2%) showed an effect of 50% or more. The sample holds strong results, similar compounds and a random draw of the others, so the mix is not that of the screen.
# Target: human SGLT1 (hSGLT1) (human, UniProt P13866)
# Assay: primary screen, percent of control activity; higher = less effect of the substance
# Parameters: single well
# Details: 50 µM
# Method: Two days before the assay, CHO‐wild type and CHO‐hSGLT1 cells were seeded in maintenance medium at 25 000 cells/well in clear‐bottom black 96‐well cell culture plates. Before the assay, cells were washed 3 times with 150 μL/well D‐glucose free DMEM with 0.3% (w/v) BSA. Library compounds at 50 μmol/L (singlicate) prepared in D‐glucose free DMEM with 160 μmol/L 1‐NBD‐glucose and 0.3% (w/v) BSA and negative controls (triplicate) were added at 100 μL/well and placed in a humidified incubator at 37°C with 5% CO2 for 90 minutes. Next, cells were washed 3 times with DMEM with 0.3% (w/v) BSA (150 μL/well). Care was taken to remove all medium after the last wash. Finally, 1‐NBD‐glucose was extracted from the cells by adding 10 μL/well isopropanol and orbital shaking for 5 minutes at 600 rpm, followed by incubation in the dark for 30 minutes. Fluorescence was measured on a Tecan Infinite M200 Microplate Reader (Tecan, Männedorf, Switzerland) with excitation at 445 nm and emission at 525 nm. The amount of 1‐NBD‐glucose taken up by the CHO‐wild type or CHO‐hSGLT1 cells in the presence or absence of test compounds was interpolated from 1‐NBD‐glucose calibration standards. The background uptake by CHO‐wild type was subtracted from the uptake by CHO‐hSGLT1. Background corrected uptake with test compound was expressed as a percentage of corrected uptake without test compound.
# human SGLT1 (hSGLT1), sequence (P13866 whole entry, looked up): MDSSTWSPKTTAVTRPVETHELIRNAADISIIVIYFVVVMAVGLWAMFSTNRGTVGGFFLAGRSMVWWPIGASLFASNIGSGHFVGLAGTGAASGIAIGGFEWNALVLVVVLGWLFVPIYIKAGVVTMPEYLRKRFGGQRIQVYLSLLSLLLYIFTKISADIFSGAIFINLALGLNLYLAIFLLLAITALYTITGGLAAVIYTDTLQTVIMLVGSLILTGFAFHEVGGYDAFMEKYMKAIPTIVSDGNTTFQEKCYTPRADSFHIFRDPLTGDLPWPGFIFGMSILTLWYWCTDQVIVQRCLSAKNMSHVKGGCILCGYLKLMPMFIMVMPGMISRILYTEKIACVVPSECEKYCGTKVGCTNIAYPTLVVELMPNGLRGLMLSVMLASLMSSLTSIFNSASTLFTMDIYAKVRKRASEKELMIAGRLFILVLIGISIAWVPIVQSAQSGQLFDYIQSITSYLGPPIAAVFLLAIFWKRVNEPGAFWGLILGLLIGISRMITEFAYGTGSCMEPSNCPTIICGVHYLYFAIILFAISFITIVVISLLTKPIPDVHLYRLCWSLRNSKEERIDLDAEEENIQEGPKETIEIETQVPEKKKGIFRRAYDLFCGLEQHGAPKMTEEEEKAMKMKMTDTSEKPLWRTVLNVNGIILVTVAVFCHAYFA
row,Structure (SMILES),NORMALIZED SGLT1 ACTIVITY (%)
1,O=S(=O)(O)O.Oc1cccc2cccnc12,127%
2,COc1ccc2[nH]cc(CCN)c2c1.Cl,120%
3,Oc1ccc(Cl)cc1Cc1cc(Cl)ccc1O,590%
4,CCCn1c(=O)c2nc(C3CCCC3)[nH]c2n(CCC)c1=O,180%
5,CC(C)COCC(CN(Cc1ccccc1)c1ccccc1)N1CCCC1.Cl (centres unmarked),48%
6,CC(=O)O[C@H]1CC[C@@]2(C)C(C[C@@H](OC(C)=O)[C@@]3(C)C4=CC(=O)O[C@@H](c5ccoc5)[C@]4(C)CCC23)C1(C)C (some centres unmarked),358%
7,CCC1(c2ccc(N)cc2)CCC(=O)NC1=O (centres unmarked),108%
8,CCN(CC)CC(=O)Nc1c(C)cccc1C.Cl,72%
9,O=C(O)c1cc2cc(Cl)ccc2[nH]1,238%
10,O=C(O)c1cc(O)ccc1O,145%
11,CCC[C@@H]1CCCCN1,85%
12,C#CCN(C)Cc1ccccc1.Cl,134%
13,C[C@]12CCC(=O)C=C1CCC1C2CC[C@@]2(C)C1CC[C@@H]2O (some centres unmarked),98%
14,N#Cc1c(Cl)c(Cl)c(Cl)c(C#N)c1Cl,76%
15,C/C=C(\C)C(=O)O[C@@H]1c2c(ccc3ccc(=O)oc23)OC(C)(C)[C@@H]1OC(C)=O,5%
16,CC(=O)Nc1ccccc1,112%
17,CSc1ccc2c(c1)C(N1CCN(C)CC1)Cc1ccccc1S2.O=C(O)/C=C\C(=O)O (centres unmarked),115%
18,CC1(C)NC(=O)N(c2ccc([N+](=O)[O-])c(C(F)(F)F)c2)C1=O,222%
19,Cl.Cl.N=C(NCCCCCCNC(=N)NC(=N)Nc1ccc(Cl)cc1)NC(=N)Nc1ccc(Cl)cc1,25%
20,OCCN1CCN(CCCN2c3ccccc3Sc3ccc(Cl)cc32)CC1,17%
21,COc1ccc2cc([C@H](C)CO)ccc2c1,111%
22,Cc1cc(O)c2c(c1O)C(=O)c1c(O)cc(C)c(O)c1C2=O,127%
23,Cc1cc(O)c2c(c1)C(=O)c1cc(O)cc(O)c1C2=O,118%
24,CC(=O)O[C@@H]1CC2C(C)(C)C(=O)C3OC3[C@]2(C)C2CC[C@@]3(C)[C@H](c4ccoc4)OC(=O)C4OC43[C@@]21C (some centres unmarked),138%
25,CCCCCc1c2c(cc(O)c1C(=O)O)OC(=O)c1c(cc(OC)cc1C(=O)CCCC)O2,152%

row,Structure (SMILES),NORMALIZED SGLT1 ACTIVITY (%)
1,CC(=O)O[C@@H]1CC(=O)[C@@]2(C)C(CC(=O)[C@]3(C)C2CC[C@@]2(C)[C@H](c4ccoc4)OC(=O)C4OC423)C1(C)C (some centres unmarked),92%
2,ClC1=C(Cl)C2(Cl)C3C(Cl)C=CC3C1(Cl)C2(Cl)Cl (centres unmarked),57%
3,CC(C)CCCC(C)[C@H]1CCC2C3C(=O)C=C4C[C@@H](O)CC[C@]4(C)C3CC[C@@]21C (some centres unmarked),95%
4,COc1ccc(/C=C/c2cc(O)cc(O)c2)cc1,198%
5,Cc1c(O)c(C(=O)CC(C)C)c2oc3c(C(=O)CC(C)C)c(O)c(C)c(O)c3c2c1O,107%
6,CCCCc1nc(Cl)c(CO)n1Cc1ccc(-c2ccccc2-c2nnn[nH]2)cc1,249%
7,COc1ccc(C(=O)c2ccccc2)c(O)c1,26%
8,Cl.OC(CCN1CCCCC1)(c1ccccc1)C1CCCCC1 (centres unmarked),69%
9,CC[C@@H](CO)NCCN[C@@H](CC)CO.Cl.Cl,90%
10,Cc1cccc(C)c1NC(=O)C1CCCCN1C.Cl (centres unmarked),83%
11,CCCCN1CCCCC1C(=O)Nc1c(C)cccc1C.Cl (centres unmarked),42%
12,COC(=O)[C@H]1[C@H]2C[C@H]3c4[nH]c5ccccc5c4CCN3C[C@H]2CC[C@@H]1O.Cl,110%
13,Oc1c(Cl)cc(Cl)c2cccnc12,48%
14,CNC[C@@H](O)c1ccc(O)c(O)c1.O=C(O)C(O)C(O)C(=O)O,105%
15,CN(C)CCCN1c2ccccc2Sc2ccc(C(F)(F)F)cc21.Cl,62%
16,COc1ccc(C(c2ccc(OC)cc2)C(Cl)(Cl)Cl)cc1,42%
17,CC(=O)CC1CCCCN1.Cl (centres unmarked),86%
18,CO[C@@]1(NC(=O)C(C(=O)[O-])c2ccc(O)cc2)C(=O)N2C(C(=O)[O-])=C(CSc3nnnn3C)CO[C@@H]21.[Na+].[Na+] (some centres unmarked),97%
19,N.N.[Cl][Pt][Cl],90%
20,COc1ccc(C(=O)CC(=O)O)c2c1C=CC(C)(C)O2,115%
21,C[C@H]1OC(n2cc(F)c(=O)[nH]c2=O)C(O)[C@@H]1O (some centres unmarked),112%
22,CCCCCCCCCN1C[C@H](O)[C@@H](O)[C@H](O)[C@H]1CO,83.2%
23,COc1ccc2c(c1)[C@@]1(C)CC[C@@H](O)C[C@@H]1CC2,116%
24,O=C1CCCC2C3CC(CN12)[C@@H]1CCCCN1C3.[O-][Cl+3]([O-])([O-])O (some centres unmarked),97%
25,COc1c2ccoc2cc2oc(C)cc(=O)c12,165%
